# HP1b chromo inh – HTS for Inhibitors of HP1-beta Chromodomain Interactions with Methylated Histone Tails; AlphaScreen HP1-beta / biotin-H3K9me3 peptide binding; Potency, µM (highest dose often 114 µM), for inactives: at the top dose activity change, negative = inhibition, actives largely listed as inhibitors; 390,000 compounds, 0.56% hits; AID 540317, 2011; also: potency is read from the fitted curve at half-maximal effect; nearly all actives have a fitted effect of over 70% in size
#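 HP1-beta protein (50 nM final) preincubated 30 min at room temperature with biotinylated H3(1-18)K9me3 peptide (50 nM) in PBS pH 7.4, 0.01% Tween-20, then compound added for 30 min. AlphaScreen streptavidin donor/nickel chelate acceptor beads (10 ug/mL final), 30 min dark, luminescence read.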
# BAZ2B block – qHTS Assay for Inhibitors of BAZ2B | 360,000 compounds, 4.4% hits | AlphaScreen BAZ2B-H3K14Ac peptide displacement | AID 504333, 2011 | Potency, µM (titrated, usually from 114 µM), for inactives: top-dose activity change, negative = inhibition, hits mostly inhibitors | Bromodomain adjacent to zinc finger domain protein 2B (Homo sapiens), Q9UIF8; also: potency is read from the fitted curve at half-maximal effect; % is scaled to controls: 0 for no effect and ±100 for the full control effect; nearly all actives have a fitted effect of over 60% in size
# Target sequence (Q9UIF8 whole entry, looked up, the tested form may be a part): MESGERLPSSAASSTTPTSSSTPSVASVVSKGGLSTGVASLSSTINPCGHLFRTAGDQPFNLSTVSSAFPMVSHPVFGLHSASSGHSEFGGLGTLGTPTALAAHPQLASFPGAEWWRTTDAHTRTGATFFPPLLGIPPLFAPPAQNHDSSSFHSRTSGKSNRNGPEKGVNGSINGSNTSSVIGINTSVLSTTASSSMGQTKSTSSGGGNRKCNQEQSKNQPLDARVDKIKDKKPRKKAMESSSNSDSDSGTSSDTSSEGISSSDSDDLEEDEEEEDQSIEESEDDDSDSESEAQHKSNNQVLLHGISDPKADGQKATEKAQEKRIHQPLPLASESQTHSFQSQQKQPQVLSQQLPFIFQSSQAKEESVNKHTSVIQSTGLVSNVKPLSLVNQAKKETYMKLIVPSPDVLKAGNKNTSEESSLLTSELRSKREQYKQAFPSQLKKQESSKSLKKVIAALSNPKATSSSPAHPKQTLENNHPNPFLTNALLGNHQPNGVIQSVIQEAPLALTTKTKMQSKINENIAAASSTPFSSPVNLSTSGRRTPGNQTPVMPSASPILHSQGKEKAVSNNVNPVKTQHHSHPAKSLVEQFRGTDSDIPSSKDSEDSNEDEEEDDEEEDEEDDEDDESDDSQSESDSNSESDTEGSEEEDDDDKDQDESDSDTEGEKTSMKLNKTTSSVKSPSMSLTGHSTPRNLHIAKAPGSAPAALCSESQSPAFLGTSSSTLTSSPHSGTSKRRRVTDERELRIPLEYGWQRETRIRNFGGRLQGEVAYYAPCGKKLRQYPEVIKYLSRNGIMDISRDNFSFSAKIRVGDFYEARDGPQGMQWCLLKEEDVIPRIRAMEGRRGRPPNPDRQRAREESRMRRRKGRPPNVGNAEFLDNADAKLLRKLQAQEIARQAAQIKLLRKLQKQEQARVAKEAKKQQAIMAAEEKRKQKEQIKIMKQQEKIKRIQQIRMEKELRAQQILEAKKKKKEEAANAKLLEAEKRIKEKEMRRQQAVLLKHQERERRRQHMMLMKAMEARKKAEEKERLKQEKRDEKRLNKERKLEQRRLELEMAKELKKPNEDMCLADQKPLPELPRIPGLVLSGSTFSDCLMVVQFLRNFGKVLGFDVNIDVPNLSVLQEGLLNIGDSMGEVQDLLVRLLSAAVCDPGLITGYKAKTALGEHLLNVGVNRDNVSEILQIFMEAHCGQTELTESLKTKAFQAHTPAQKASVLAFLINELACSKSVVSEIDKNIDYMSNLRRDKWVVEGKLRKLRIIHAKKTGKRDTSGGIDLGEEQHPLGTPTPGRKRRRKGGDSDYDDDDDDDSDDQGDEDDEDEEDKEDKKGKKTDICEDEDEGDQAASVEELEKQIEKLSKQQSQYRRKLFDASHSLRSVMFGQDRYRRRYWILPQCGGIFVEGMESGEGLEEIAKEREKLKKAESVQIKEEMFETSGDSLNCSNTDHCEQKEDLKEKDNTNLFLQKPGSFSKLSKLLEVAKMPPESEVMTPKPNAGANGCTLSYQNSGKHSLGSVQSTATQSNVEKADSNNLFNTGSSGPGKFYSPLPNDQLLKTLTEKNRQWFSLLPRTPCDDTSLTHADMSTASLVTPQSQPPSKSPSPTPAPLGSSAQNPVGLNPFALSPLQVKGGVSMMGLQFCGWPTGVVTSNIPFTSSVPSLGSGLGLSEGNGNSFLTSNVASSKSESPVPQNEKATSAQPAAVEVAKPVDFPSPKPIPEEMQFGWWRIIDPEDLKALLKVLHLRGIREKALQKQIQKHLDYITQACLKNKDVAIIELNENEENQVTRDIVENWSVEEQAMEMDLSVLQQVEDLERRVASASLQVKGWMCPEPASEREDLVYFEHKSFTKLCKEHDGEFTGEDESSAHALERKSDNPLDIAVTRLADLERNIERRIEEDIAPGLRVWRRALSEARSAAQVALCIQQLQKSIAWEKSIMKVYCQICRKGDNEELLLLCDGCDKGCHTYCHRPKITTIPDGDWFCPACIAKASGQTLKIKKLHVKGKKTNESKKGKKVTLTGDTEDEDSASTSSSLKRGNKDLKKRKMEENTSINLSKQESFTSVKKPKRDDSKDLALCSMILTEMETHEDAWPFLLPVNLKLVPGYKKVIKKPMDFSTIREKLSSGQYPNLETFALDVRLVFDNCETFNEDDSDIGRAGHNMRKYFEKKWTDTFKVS
#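 Multi-concentration screen (max 110 uM) measuring displacement of acetylated histone H3 peptide from BAZ2B by AlphaScreen, using 50 nM protein, 50 nM peptide and 10 ug/mL streptavidin donor plus Ni-chelate acceptor beads.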
# Six1-Eya2 inh – qHTS Assay for Inhibitors of the Six1/Eya2 Interaction; Homeobox protein SIX1 (Homo sapiens) + Protein phosphatase EYA2 (Homo sapiens), …; AlphaScreen GST-Six1/His-Eya2 binding, biochemical; stronger effect = lower value; activity change, % (concentration not given with the values); 360,000 compounds, 0.56% hits; in the data active = activity change below about -65%; inconclusive = mostly about -30% to -63%; also: % is scaled to controls: 0 for no effect and ±100 for the full control effect
#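 Six1/Eya2 binding was read as AlphaScreen signal after compounds were pinned into GST-Six1 plus His-tagged Eya2 (5X stock 250/500 nM) in pH 8.0 Tris/NaCl/TCEP buffer, beads added, then incubated 1 h, 37 C, dark.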
# JMJD2A Tudor – qHTS Assay for Inhibitors of JMJD2A-Tudor Domain; Lysine-specific demethylase 4A (Homo sapiens), O75164; AlphaScreen JMJD2A-Tudor / H3K4me3 peptide binding; Potency, µM (titrated, usually from 114 µM), inactives show at the top dose activity change, negative = inhibition, most hits filed as inhibitors; 390,000 compounds, 4.4% hits; AID 504339, 2011; also: potency is read from the fitted curve at half-maximal effect; % is scaled to controls: 0 for no effect and ±100 for the full control effect; nearly all actives have a fitted effect of over 50% in size
# G9a block – qHTS Assay for Inhibitors of Histone Lysine Methyltransferase G9a | G9a H3K9 monomethylation, AlphaScreen, 2 h | AID 504332, 2011 | Potency, µM (top dose mostly 102 µM), for inactives: at the highest dose activity, negative = inhibition, hits mostly inhibitors | 350,000 compounds, 8.8% hits | Histone-lysine N-methyltransferase EHMT2 (Homo sapiens), Q96KQ7; also: potency is read from the fitted curve at half-maximal effect; % is scaled to controls: 0 for no effect and ±100 for the full control effect; nearly all actives have a fitted effect of over 75% in size
#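 Methyltransferase reactions run at room temperature for 2 h (20 nM enzyme, 500 nM biotin-H3K9 peptide, 20 uM SAM) after a 15 min compound preincubation; product detected by AlphaScreen beads and anti-H3K9me1 antibody.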
# CtBP-E1A inh – qHTS Assay for Inhibitors of the CtBP/E1A Interaction | CtBP / adenovirus E1A interaction (AlphaScreen) | AlphaScreen GST-E1A/His-CtBP binding, 1536-well; stronger effect = lower value | activity change, % (test concentration not listed) | 340,000 compounds, 0.49% hits; in the data active = activity change below about -65%; inconclusive = mostly about -30% to -63%; also: % is scaled to controls: 0 for no effect and ±100 for the full control effect
#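 In 5 uL wells, 23 nL compound meets equimolar GST-E1A and His-CtBP (5X stock 125 nM each) for 2 h, 37 °C. Beads (5X, 50 ug/mL) then 1 h, 37 °C, dark.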
# Numbers without * were called inactive; u = inconclusive; x = no result given; ! = a repeat was not active; [ ] = dose if it differs, or a comment. Shown are actives, neighbours in structure and some others; about 10% of the full set was active somewhere. Unless noted, calls follow the shape of the dose curve; as a rule, active = well fitted inhibition curve with a large enough effect; inconclusive = small, poorly fitted or top-dose-only effect; inactive = no such curve, though single readings can be large or run the other way.
SMILES,HP1b chromo inh,BAZ2B block,Six1-Eya2 inh,JMJD2A Tudor,G9a block,CtBP-E1A inh
CCc1cccc(N2C(=O)N(Cc3c(F)cccc3Cl)c3ccccc3S2(=O)=O)c1,24%,-4%,x,-12%,-1%[59 µM],x
C=C1c2cccc(C(F)(F)F)c2O[C@H](C(=O)OCC)C1OC (mixture of isomers),x,x,x,x,34%,x
COc1cccc(/C=N/n2c(-c3ccco3)nc3ccccc3c2=O)c1,23%,-5%,13,-15%,4%[59 µM],-9
Cc1ccc(-c2nc3cccc(C)n3c2Nc2ccc3c(c2)OCO3)o1,u,28µM*,x,40µM*,18µM*,x
CCN(CC)C(=O)Cn1cc(SCC(=O)Nc2ccccc2C)c2ccccc21,56%,-10%,x,-11%,-15%[59 µM],x
O=S(=O)(c1ccc(Br)cc1)N1CCOCC1,13%,x,x,6%,x,x
CCOC(=O)C(Cc1ccc(NC(=O)/C(=C/c2ccc(OC(C)=O)cc2)NC(C)=O)cc1)N1C(=O)c2ccccc2C1=O (stereo not drawn),-19%,5%,-7,89µM*,-36%[59 µM],-2
CCc1ccc2oc(C(=O)Nc3c(C)n(C)n(-c4ccccc4)c3=O)cc(=O)c2c1,30%,0%,x,-11%,u,x
Cc1ccc2nc(C)c(CN3CCN(c4ccc([N+](=O)[O-])cc4Cl)CC3)n2c1,x,40µM*,x,x,50µM*,x
CCN(CCCNC(=O)CCn1c(=O)[nH]c2ccccc2c1=O)c1cccc(C)c1,29%,-23%,-8,-11%[57.1 µM],10µM*,-13
Cc1nn(C)c(C(=O)Nc2cccc(Nc3ccccc3)c2)c1[N+](=O)[O-],x,50µM*,x,x,45µM*,x
C/C=C/C(=O)Nc1nnc(C2CCCCC2)s1,44%,-33%,1,-6%,u,9
Cc1ccc2nc(-c3ccc(C)o3)c(NC3CCCC3)n2c1,8%,x,x,u,x,x
COc1cc(/C=N/NC(=O)c2cccc(N3CCCC3=O)c2)ccc1O,37%,-18%,-10,-23%,9%,-11
Cc1ccc(C(=O)Nc2c(-c3ccccc3)nc3ccccn23)cc1C,9%,-5%,x,-21%,-10%[59 µM],x
Cc1ccc(CCC(=O)Nc2ccc(CC(=O)O)cc2)o1,-1%,-20%,3,u,56µM*,1
COc1ccc(OC)c(NC(=O)CN(C)S(=O)(=O)c2ccc3[nH]c4c(c3c2)CCCC4)c1,u,u,x,u,13µM*,x
COc1cccc(OC)c1OCCCCN1CCC(Cc2ccccc2)CC1,u,28µM*,-3,3.2µM*,13µM*,-1
Clc1ccc(-c2nc3ccccn3c2Nc2ccc3c(c2)OCCO3)s1,u,14%,x,45µM*,18%[59 µM],x
CCC(=O)N1CCc2cc(S(=O)(=O)NCCC(=O)Nc3ccc(N(CC)CC)cc3C)ccc21,-14%,x,x,u,10µM*,x
COc1cc(CCC(=O)Nc2c(C(=O)N3CCN(c4ccccc4)CC3)oc3ccccc23)on1,17%,u,-9,u,u,-16
COc1ccccc1S(=O)Cc1ccc(C(=O)NCc2ccccc2Cl)o1 (stereo not drawn),-10%,8%,6,35µM*,3.5µM*,-9
CCc1ccc(OCC(=O)Nc2cc(-c3ccc(C)cc3)no2)cc1,42%,-5%,x,-20%,-22%[59 µM],x
Cn1cccc1Cc1nnc(SCC(=O)Nc2cccc(F)c2)n1CCc1ccccc1,-11%,50µM*,-19,-32%,45µM*,-9
CC(C)NCC(O)COc1cccc2ccccc12 (stereo not drawn),41%,0%,-4,-13%,3.2µM*!,-1

# From PubChem BioAssay
